Among all 350,000 compounds or so, about 5,500 (1.6%) were called active.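 Rule for the calls: active = significant combined selectivity score with lowered wild-type GFP, culture density cut under 30%, mutant RFP and density less affected; inactive = any of these conditions unmet.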 The sample as a whole holds a higher share of actives than the screen did.
Assay: GFP drop in mixed WT/humanized-ribosome E. coli culture – GFP/RFP fluorescence, OD600, single point, bacterial rRNA inhibitor project, primary screen (AID 720706)
Settings: E. coli WT GFP vs humanized-ribosome RFP mutants, 24 h; GFP signal change (wild-type ribosome): stronger effect = lower value, DMSO median 0, no signal -100; OD600 change: measured here: OD600 growth, DMSO median 0, no signal -100; RFP signal change: measured here: RFP humanized mutant strains, DMSO median 0, no signal -100, concentration not given here

Row | SMILES | GFP signal change (wild-type ribosome) | OD600 change | RFP signal change
1 | O=C(N/N=C/c1ccco1)c1ccc(NC(=O)C2CC2)cc1 | 33.5% (inactive) | 14.7% | 3.89%
2 | O=c1oc2ccccc2c(NC2CCCCC2)c1NS(=O)(=O)c1ccc(Cl)cc1 | 11.9% (inactive) | 7.09% | -0.375%
3 | Cc1cc2ccccn2c1C(=O)c1cccc(F)c1 | -7.7% (inactive) | -19.4% | -0.345%
4 | COc1ccc([C@@H]2C/C=C\C[C@@H](c3ccc4c(c3)OCO4)NC(=O)CCC(=O)N2)c(OC)c1 | -4.75% (inactive) | -1.11% | 0.958%
5 | CC(C)NC(=O)N(C)C[C@H]1OCc2ccccc2-c2c(n(C)c3ccccc23)C(=O)N([C@H](C)CO)C[C@@H]1C | 0.94% (inactive) | 5.88% | -4.42%
6 | CCc1nc(N2CCN(C(C)=O)CC2)c2c3c(sc2n1)CCCC3 | -24.3% (inactive) | -27.4% | -2.91%
7 | CC(=O)Nc1ccc(S(=O)(=O)N2CCN(c3ccc([N+](=O)[O-])c(NCCN4CCOCC4)c3)CC2)cc1 | -2.32% (inactive) | 3% | 1.54%
8 | CCOc1ccc2nc(C(=O)N3CCCC(C)C3)sc2c1 (stereo not drawn) | -6.88% (inactive) | -10.3% | -0.532%
9 | CN1c2ccc(-c3ccccc3)cc2[C@@H]2[C@@H](CCN2C(=O)NC2CCCC2)[C@H]1CO | -26.6% (inactive) | -47.4% | 16.9%
10 | O=C(c1cccc(F)c1)N1CCN(c2ccc([N+](=O)[O-])c3cccnc23)CC1 | -17.8% (active) | -11% | 4.41%
11 | NN=C(NN=Cc1ccccc1)c1ccccc1 | 3.05% (inactive) | 19.4% | -0.189%
12 | O=C(Nc1ccccc1)N1CCCCN2[C@H](CO)[C@@H](c3ccc(-c4ccccc4F)cc3)[C@H]2C1 | -59.5% (inactive) | -71.8% | -17.2%
13 | Cc1n[nH]c(C)c1S(=O)(=O)N1CCCC(C(=O)Nc2ccc(Br)cc2)C1 (stereo not drawn) | -18.5% (active) | -8.94% | 2.17%
14 | O=S(=O)(c1ccccc1)N1CC[C@@H]2[C@H]1c1cc(C#Cc3cccc(F)c3)ccc1N[C@@H]2CO | -1.75% (inactive) | 20.2% | -0.35%
15 | COc1ccc(NC(=O)Nc2ccc3c(c2)C(=O)N([C@H](C)CO)C[C@H](C)[C@@H](CN(C)Cc2ccc(C(=O)O)cc2)OCCCC[C@H](C)O3)cc1 | -0.806% (inactive) | -1.43% | -1.16%
16 | CC(C)c1ccc(NC(=O)C2CCCN(S(=O)(=O)c3cccnc3)C2)cc1 (stereo not drawn) | -15.6% (inactive) | -14.1% | -1.15%
17 | C[C@H]1CN([C@@H](C)CO)C(=O)c2cc(-c3ccncc3)cnc2O[C@@H]1CN(C)C(=O)C1CCCCC1 | 0.821% (inactive) | 4.66% | -3.44%
18 | CCCN1C[C@H](C)[C@H](OC)CN(C)C(=O)c2cc(NC(=O)NC3CCCC3)ccc2OC[C@H]1C | -0.637% (inactive) | 8.41% | 2.12%
19 | C[C@@H]1CN([C@@H](C)CO)C(=O)c2cc(-c3ccc(F)cc3)cnc2O[C@H]1CN(C)C(=O)c1ccncc1 | 5.96% (inactive) | 18.3% | -6.6%
20 | O=S(=O)(NCC[C@H]1CC[C@@H](NS(=O)(=O)c2ccccc2Cl)[C@@H](CO)O1)c1ccc(Cl)cc1 | -2.84% (inactive) | -5.01% | 0.345%
21 | CCN(CC)S(=O)(=O)c1ccc(N2CCOCC2)c(NC(=O)c2ccc(=O)n(C)n2)c1 | 18.6% (inactive) | 11.8% | -3.6%

Row | SMILES | GFP signal change (wild-type ribosome) | OD600 change | RFP signal change
22 | COc1ccc(C2=NN(C(=O)c3cccnc3)C(c3ccccc3)C2)cc1 (stereo not drawn) | -23.4% (active) | 3.3% | 3.54%
23 | O=C(C[C@H]1C[C@@H]2c3cc(NS(=O)(=O)c4ccc(F)cc4)ccc3O[C@@H]2[C@H](CO)O1)NCc1cccc(F)c1 | 0.64% (inactive) | -2.85% | 2.59%
24 | c1ccc(C(=NNc2nc3ccccc3s2)c2ccccn2)cc1 | -3.87% (inactive) | -7.96% | 1.5%
25 | C[C@@H]1CN([C@@H](C)CO)C(=O)c2cc(NS(=O)(=O)c3cn(C)cn3)ccc2O[C@@H]1CN(C)Cc1ccc(C(=O)Nc2ccccc2N)cc1 | 5.78% (inactive) | 6.33% | 3.25%
26 | COC(=O)CSc1nnc(NC(=O)CCc2ccccc2)s1 | 7.96% (inactive) | 5.71% | -0.746%
27 | CC[C@H](NC(=O)[C@H](Cc1ccccc1)NC(=O)[C@H]1O[C@@H](n2cnc3c(=O)[nH]c(N)nc32)[C@H](O)[C@@H]1O)c1ccccc1 | 13.7% (inactive) | 14.1% | 2.61%
28 | OC[C@@H]1[C@@H](c2ccccc2)C2(CN(Cc3cccc(F)c3)C2)N1CC1CCCC1 | -23.5% (inactive) | -64.7% | 20.6%
29 | C[C@@H]1CN([C@H](C)CO)C(=O)c2cc(NC(=O)NC3CCCCC3)ccc2O[C@H]1CN(C)C(=O)Nc1ccccc1 | 5.36% (inactive) | 10.1% | 2.7%
30 | C[C@@H]1CCCCO[C@H](CN(C)C(=O)NC2CCCCC2)[C@H](C)CN([C@@H](C)CO)C(=O)c2cc(NC(=O)C3CCCCC3)ccc2O1 | -5.13% (inactive) | -0.493% | -3.14%
31 | CCN(CC)C(=O)Oc1ccc(Br)cc1C(=O)Nc1ccc(F)c(Cl)c1 | -28% (active) | -13.7% | -1.17%
32 | CN(C)c1nc(=Nc2cccc(Cl)c2)ss1 | -20.6% (active) | -16.1% | 6.27%
33 | CO[C@@H]1CN(C)C(=O)c2ccc(NC(C)=O)cc2OC[C@@H](C)N(CC2CC2)C[C@H]1C | 2.26% (inactive) | -1.92% | 1.24%
34 | CO[C@@H]1CN(C)C(=O)c2cc(NC(=O)C3CC3)ccc2OC[C@@H](C)N(C(=O)NC(C)C)C[C@@H]1C | 2.5% (inactive) | 1.51% | -0.768%
35 | COCC(=O)N1CCCCN2[C@H](C1)[C@@H](c1ccc(-c3ccccc3)cc1)[C@@H]2CO | 2.96% (inactive) | -5.68% | 0.005%
36 | CCN1CCN(c2nc(Nc3cccc(F)c3)nc(N)c2[N+](=O)[O-])CC1 | 1.28% (inactive) | -14.8% | -3.28%
37 | O=C1/C(=C/c2ccc(F)cc2)SC(=S)N1CCCC(=O)N1CCCCC1CCO (stereo not drawn) | -19.1% (inactive) | -28.5% | -4.34%
38 | COc1ccc2nc(NC(=O)NC3CCCCC3)sc2c1 | -22.5% (active) | -17.5% | 7.27%
39 | CC(C)NC(=O)N(C)C[C@H]1OCCCC[C@H](C)Oc2ccc(NC(=O)CCCN(C)C)cc2C(=O)N([C@@H](C)CO)C[C@H]1C | 3.73% (inactive) | 6.52% | -0.182%
40 | COc1ccccc1-c1ccc([C@@H]2C[C@H]3[C@H](CON3C)CN2S(=O)(=O)c2cc(Cl)cc(Cl)c2)cc1 | 6.53% (inactive) | 14.8% | -4.58%
41 | Cc1ccc(S(=O)(=O)N(C)C[C@@H]2Oc3ccc(NS(=O)(=O)c4cccs4)cc3C(=O)N([C@@H](C)CO)C[C@H]2C)cc1 | -5.79% (inactive) | -10.9% | 1.46%
42 | COc1cccc(C(=O)N2C[C@@H]3[C@H](c4ccccc42)[C@H](CO)N3Cc2ccccc2F)c1 | -8.84% (inactive) | -21.6% | 1.94%

Row | SMILES | GFP signal change (wild-type ribosome) | OD600 change | RFP signal change
43 | CSc1nnc(NC(=O)c2nc(S(=O)(=O)Cc3ccc(C)cc3)ncc2Cl)s1 | 2.78% (inactive) | -0.98% | 0.486%
44 | COc1ccc(S(=O)(=O)Nc2ccc3cn[nH]c3c2)cc1[N+](=O)[O-] | 3.58% (inactive) | 9.25% | -2.09%
45 | C[C@H](CO)N1C[C@H](C)[C@H](CN(C)Cc2ccccc2)OCCCC[C@H](C)Oc2ccc(NC(=O)CCC(F)(F)F)cc2C1=O | -1.2% (inactive) | -5.79% | -1.47%
46 | COc1ccc(CNC(=O)C[C@@H]2C=C[C@@H](NC(=O)c3ccc4c(c3)OCO4)[C@@H](CO)O2)cc1 | 3.42% (inactive) | 5.74% | -0.879%
47 | COC(=O)C[C@@H]1C[C@@H]2c3cc(NC(=O)NC4CCCC4)ccc3O[C@@H]2[C@@H](CO)O1 | 1.15% (inactive) | -0.449% | -0.687%
48 | O=C(N[C@H]1CC[C@@H](CCNS(=O)(=O)Cc2ccccc2)O[C@H]1CO)c1ccccc1F | 1.77% (inactive) | 2.62% | 1.25%
49 | CN1C(CC(=O)Nc2ccc(Br)cc2)c2ccccc2CC1(C)C (stereo not drawn) | -26.3% (active) | -20.9% | -0.455%
50 | O=C(C[C@@H]1CC[C@@H]2[C@H](COC[C@H](O)CN2S(=O)(=O)c2ccc(F)cc2)O1)NCc1ccc(Cl)c(Cl)c1 | -20.8% (inactive) | -43.9% | 0.781%
51 | C[C@H](CO)N1C[C@H](C)[C@H](CN(C)Cc2ccc(C(=O)Nc3ccccc3N)cc2)Oc2ccc(NC(=O)Nc3ccccc3)cc2CC1=O | -24.5% (inactive) | -22.3% | 1.58%
52 | COc1ccc(NC(=O)CSc2nc(SC)ns2)c(OC)c1 | -4.47% (inactive) | -9.82% | 2.07%
53 | COC(=O)C1=C(C)N(Cc2ccc(C(F)(F)F)cc2)C(=NCc2ccc(C(F)(F)F)cc2)NC1c1cccc(Cl)c1 (stereo not drawn) | -29.5% (active) | -8.48% | 10.4%
54 | COc1ccc(N2CCN(C(=O)CCSCc3ccccc3F)CC2)cc1 | -33% (active) | -17.7% | -1.41%
55 | Cc1ccc(OCCCn2c(=O)oc3ccccc32)cc1 | -33.5% (active) | -20.9% | -1.83%
56 | CC(C)NC(=O)Nc1ccc2c(c1)C(=O)N([C@@H](C)CO)C[C@H](C)[C@H](CN(C)C(=O)Nc1ccc(F)cc1)OCCCC[C@@H](C)O2 | 9.43% (inactive) | 11.5% | -1.2%
57 | CC(C)NC(=O)N(C)C[C@@H]1Oc2ccc(NC(=O)CCCCCC(=O)Nc3ccccc3N)cc2C(=O)N([C@@H](C)CO)C[C@H]1C | 1.03% (inactive) | -8.13% | -0.166%
58 | COc1cccc(CN(C)C[C@H]2OCc3ccccc3-c3c(n(C)c4ccccc34)C(=O)N([C@@H](C)CO)C[C@@H]2C)c1 | -21.2% (inactive) | -41.4% | 18.9%
59 | COc1ccc(-c2csc(Nc3cccc(C)n3)n2)cc1OC | -3.87% (inactive) | -21.5% | 23%
60 | Cc1ccc(NC(=S)NC(NC(=O)Cc2cccc3ccccc23)C(Cl)(Cl)Cl)cc1 (stereo not drawn) | 2.41% (inactive) | 7.34% | 6.73%
61 | CN(C)C(=O)C[C@H]1C[C@@H]2c3cc(NC(=O)CC4CC4)ccc3O[C@@H]2[C@@H](CO)O1 | 1.34% (inactive) | 0.566% | 1.23%

— PubChem BioAssay AID720706 (Broad Institute, 2013)
